# Assay outcomes from PubChem.
# HTT aggregate: qHTS Multiplex Assay to Identify Dual Action Probes in a Cell Model of Huntington: Aggregate Formation (GFP); PC12 HttQ103-GFP aggregates, Acumen cytometry, 40 h; Potency, µM (series often up to 46.1 µM), for the others: at the highest dose activity change, negative = inhibition, actives largely listed as inhibitors; 1.1% of 220,000 active; AID 1688, 2009; active = well fitted curve in the direction sought with a large enough effect; inconclusive = small, poorly fitted or top-dose-only effect, or another doubt; inactive = no such curve, though single readings can be large; an effect the other way counts as inactive or inconclusive; also: potency is read from the fitted curve at half-maximal effect; % is scaled to controls: 0 for no effect and ±100 for the full control effect; nearly all actives have a fitted effect of over 60% in size
#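 Aggregates are detected as GFP objects 1–25 µm with signal 6 STDEV over background in lysates of induced PC12 cells. These carry Huntingtin exon 1 with 103 glutamines fused to GFP under an ecdysone promoter; compounds titrated.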
# HPGD inh: qHTS Assay for Inhibitors of HPGD (15-Hydroxyprostaglandin Dehydrogenase); Potency, µM, without a hit: at the top dose activity change, negative = inhibition, actives largely listed as inhibitors; 15-hydroxyprostaglandin dehydrogenase [NAD(+)] (Homo sapiens), P15428; purified HPGD, NADH fluorescence kinetic, PGE2 substrate; 4.3% of 150,000 active; also: potency is read from the fitted curve at half-maximal effect; % is scaled to controls: 0 for no effect and ±100 for the full control effect
# Target sequence (P15428 whole entry, looked up): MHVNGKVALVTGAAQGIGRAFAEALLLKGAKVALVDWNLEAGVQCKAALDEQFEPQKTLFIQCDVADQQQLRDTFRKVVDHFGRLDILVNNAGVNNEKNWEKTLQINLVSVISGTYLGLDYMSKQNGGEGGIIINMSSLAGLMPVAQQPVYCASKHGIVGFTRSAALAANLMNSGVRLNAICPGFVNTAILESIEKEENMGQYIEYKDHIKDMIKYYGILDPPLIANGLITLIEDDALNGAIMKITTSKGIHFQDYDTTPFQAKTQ
#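 20 nM HPGD preincubated 15 min at room temperature with compound in 50 mM Tris-HCl pH 8, 0.01% Tween 20. Started with 1 mM NAD+ and 30 uM prostaglandin E2; NADH fluorescence (360/450 nm) read 5 times over 30-s intervals, last minus first.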
# HTT ATP protect: qHTS Multiplex Assay to Identify Dual Action Probes in a Cell Model of Huntington: Cytoprotection (ATP). PC12 HTT-Q103 induced, cytoprotection, ATP luminescence, 40 h. Potency, µM (top dose mostly 56.4 µM), without a hit: cytoprotection (ATP increase), most hits filed as activators. 0.14% of 230,000 active. AID 1471, 2008; active = well fitted curve in the direction sought with a large enough effect; inconclusive = small, poorly fitted or top-dose-only effect, or another doubt; inactive = no such curve, though single readings can be large; an effect the other way counts as inactive or inconclusive; also: potency is read from the fitted curve at half-maximal effect; % of control where 0% means no effect; nearly all actives have a fitted effect of over 45% in size
#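 Readout: ATPlite luminescence (ATP level). Model: stable PC12, inducible Htt exon1 Q103-GFP. Inducer: tebufenozide, 100 nM final. Compounds: dose series. No G418 in medium.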
# CBFb-RUNX1 inh: qHTS Assay for Compounds Blocking the Interaction Between CBF-beta and RUNX1 for the Treatment of Acute Myeloid Leukemia | 230,000 tested, under 10 active | Potency, µM (highest dose often 59.8 µM), for inactives: at the top dose activity, negative = inhibition, actives largely listed as inhibitors | AID 1477, 2009 | AlphaScreen CBFb-His/RUNX1-biotin binding, biochemical; active = well fitted curve in the direction sought with a large enough effect; inconclusive = small, poorly fitted or top-dose-only effect, or another doubt; inactive = no such curve, though single readings can be large; an effect the other way counts as inactive or inconclusive; also: % of control where 0% means no effect
#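 Bead-based AlphaScreen assay; binding partners His-tagged CBF-beta and biotinylated RUNX1 at 30 nM each. Compound exposure 15 min after a 20-min protein preincubation; bead step 90 min; all steps at room temperature.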
# JMJD2E inh: qHTS Assay for Inhibitors of Human Jumonji Domain Containing 2E (JMJD2E). 1.6% of 230,000 active. JMJD2E catalytic domain, FDH-coupled NADH fluorescence (FDH is formaldehyde dehydrogenase). Potency, µM (highest dose often 57.1 µM), without a hit: at the highest dose activity change, negative = inhibition, most hits filed as inhibitors;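 also: potency is read from the fitted curve at half-maximal effect; 0% = wells with enzyme and -100% = buffer wells without enzyme; nearly all actives have a fitted effect of over 50% in size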
# ALDH1A1 inh: qHTS Assay for Inhibitors of Aldehyde Dehydrogenase 1 (ALDH1A1); Aldehyde dehydrogenase 1A1 (Homo sapiens), P00352; Purified ALDH1A1, NADH fluorescence, propionaldehyde substrate; Potency, µM (doses to about 75.3 µM), inactives show at the highest dose activity, negative = inhibition, actives largely listed as inhibitors; 7.3% of 220,000 active; AID 1030, 2008;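 also: potency is read from the fitted curve at half-maximal effect; plate controls were no enzyme wells and a reference inhibitor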
# Target sequence (P00352 whole entry, looked up): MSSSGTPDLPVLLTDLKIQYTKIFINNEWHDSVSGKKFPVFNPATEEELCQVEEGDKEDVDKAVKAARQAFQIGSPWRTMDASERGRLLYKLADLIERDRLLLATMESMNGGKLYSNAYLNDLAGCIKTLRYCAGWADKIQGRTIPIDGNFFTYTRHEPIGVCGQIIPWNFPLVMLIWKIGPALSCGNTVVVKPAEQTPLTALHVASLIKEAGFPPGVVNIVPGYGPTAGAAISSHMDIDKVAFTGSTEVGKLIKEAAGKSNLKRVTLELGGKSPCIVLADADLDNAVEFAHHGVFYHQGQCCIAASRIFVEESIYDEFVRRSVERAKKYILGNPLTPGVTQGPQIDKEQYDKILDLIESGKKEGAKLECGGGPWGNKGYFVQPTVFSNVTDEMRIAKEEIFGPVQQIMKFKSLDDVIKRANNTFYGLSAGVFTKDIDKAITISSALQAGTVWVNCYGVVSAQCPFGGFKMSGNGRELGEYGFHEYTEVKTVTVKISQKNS
# * = called active by the depositor; ? = inconclusive; . = no result shown; [ ] = dose if it differs, or a comment. The list is not random: actives were taken first. Their share in the collection is about 9.8%. Unless noted, calls follow the shape of the dose curve; as a rule, active = well fitted inhibition curve with a large enough effect (not every such curve was filed as active); inconclusive = small, poorly fitted or top-dose-only effect, or another doubt; inactive = no such curve, though single readings can be large or run the other way.
SMILES,HTT aggregate,HPGD inh,HTT ATP protect,CBFb-RUNX1 inh,JMJD2E inh,ALDH1A1 inh
CC1Cc2ccccc2N1Cc1nc2cc(Cl)ccc2c(=O)[nH]1 (configuration not stated),15.5%[9.22 µM],-23.0%,-1.3%,-2.1%,-21.6%,?
COc1ccc(C2=NN(CN3C(=O)C(=O)c4ccccc43)C(c3cccc([N+](=O)[O-])c3)C2)cc1 (configuration not stated),0.0%[9.22 µM],.,14.2%[10 µM],?,-7.3%,.
[O-]/C(=C(\C(=S)Nc1ccc(SC(F)F)cc1)[n+]1cccc(CO)c1)c1ccc(Cl)s1,?,.,.,?,-8.7%,?
O=c1[nH]n(CC2COC3(CCCCC3)O2)c(=O)c2ccccc12 (configuration not stated),19.4%,-17.8%,-19.0%,1.9%,-28.4%,12.6µM*
CC(C)NS(=O)(=O)c1cc(C(=O)O)ccc1Cl,6.6%,-17.1%,.,-0.3%,-1.9%,-0.9%
COc1cc(C=O)ccc1OCCCOc1ccccc1[N+](=O)[O-],?,20µM*,.,-7.1%,-5.3%,-14.9%
CCOc1cc(/C=C2/C(=O)ON=C2C)ccc1OCc1ccccc1F,12.3%,1.58µM*,-18.6%,-16.2%,?,5.01µM*
Cc1ccccc1NC(=O)Cn1nnc2c(cnn2-c2ccc(F)cc2)c1=O,1.5%,-13.4%,-1.9%,3.6%,?,2.7%
O=C(NCc1ccc(F)cc1)c1c2c(nc3ccccc13)CCC2,-2.4%,.,-15.0%[10 µM],?,?,-3.7%
CCOC(=O)N/N=C(C)/C=C/c1ccccc1,9.5%,1.5%,1.8%[10 µM],1.4%,7.3%,1.5%
CC(NC1CCCCC1)C(=O)NN=C(c1ccccc1)c1ccccc1 (configuration not stated),-2.5%[9.22 µM],.,-8.8%[10 µM],1.9%,17.2%,3.55µM*
COc1cccc(-c2noc(N)c2C#N)c1,11.2µM*,?,-10.6%,-1.6%,5.5%,-12.2%
COC(=O)C(CC(C)C)NC(=O)C(N)Cc1ccccc1 (configuration not stated),14.5%,-1.6%,-8.3%,0.9%,8.4%,10.2%
COc1ccccc1NC(=O)NC1(C(=O)N2CCCCCC2)CCCCC1,-9.7%,-3.7%,-0.3%[10 µM],5.6%,9.1%,7.08µM*
O=C(N/N=C/c1cc([N+](=O)[O-])ccc1O)c1ccncc1,-6.0%[9.22 µM],.,2.2%[10 µM],-7.7%,10µM*,?
O=C(c1cc(-c2ccc(Cl)c(Cl)c2)on1)N1CCCCC1,-7.4%,2.82µM*,-25.2%,-0.6%,-4.1%,8.91µM*
COc1ccccc1NC(=O)CCC(=O)Nc1ccccc1OC,-1.3%,-5.0%,-10.8%,3.1%,1.9%,-7.5%
O=C(NCCCNCc1ccccc1)c1ccncc1,-3.1%,1.8%,-16.8%,7.3%,4.5%,2µM*
COc1cc2nc(CN(C)Cc3nc4ccccc4c(=O)[nH]3)[nH]c(=O)c2cc1OC,0.7%,-19.8%,-15.5%,10.4%,?,-7.8%
CCN(Cc1cc2cc(C)ccc2[nH]c1=O)C(=O)c1cccc([N+](=O)[O-])c1,-6.3%[9.22 µM],.,0.9%[10 µM],3.9%,0.7%,.
CCCCSc1nc(SCC(=O)NCc2ccco2)c2c3c(sc2n1)COC(C)(CC)C3 (configuration not stated),6.0%,-25.5%,-16.6%,1.0%,?,22.4µM*
COc1ccc(CNC(=O)C(c2ccco2)N(C(=O)Cc2cccs2)c2cccnc2)cc1 (configuration not stated),1.7%[9.22 µM],.,22.6%[10 µM],0.6%,3.8%,0.8%
COCCn1c(=O)c(-c2ccc(OC)cc2)nc2cnc(N3CCNCC3)nc21,.,?,-23.1%,.,.,?
Cc1ccc(C(C(=O)NC2CCCC2)N(C(=O)Cc2cccs2)c2ccc(C)c(C)c2)o1 (configuration not stated),20µM*,-17.2%,-0.3%[10 µM],9.0%,3.9%,-8.8%
CS(=O)(=O)N1CCC2(CCCN(Cc3ccccc3)C2)CC1,.,-5.1%,21.2%,.,.,11.6%
SMILES,HTT aggregate,HPGD inh,HTT ATP protect,CBFb-RUNX1 inh,JMJD2E inh,ALDH1A1 inh
CCCCN1C(=O)/C(=C/C=C2\N(C)c3ccccc3C2(C)C)SC1=S,12.6µM*,-8.6%,-34.0%,-11.3%,-1.7%,?
CSc1ccc(C2(O)Cc3cccc[n+]3C2c2ccccc2)cc1 (configuration not stated),12.8%[9.22 µM],.,7.2%[10 µM],5.8%,1.4%,.
O=C(Nc1cc(C(F)(F)F)cc(C(F)(F)F)c1)Nc1cnn(-c2ccc([N+](=O)[O-])cc2)c1C(F)(F)F,-24.7%[9.22 µM],.,-22.8%[10 µM],1.8%,-1.1%,.
CCN(/N=C/C=C/c1ccccc1)c1cc(=O)n(C)c(=O)[nH]1,1.1%,-26.4%,-5.3%[10 µM],2.7%,-2.9%,0.5%
CCCCCCCCOC(=O)CCc1c(C)[nH]c(=S)[nH]c1=O,0.1%,-9.0%,-19.4%,0.7%,-5.4%,2µM*
CC1CCCCN1C(=O)c1cc(-c2ccc(Cl)c(Cl)c2)on1 (configuration not stated),?,4.47µM*,-6.9%,7.1%,2.7%,?
O=C(C1=C[C@@H]2[C@H]3C(=O)N(c4cccc(Cl)c4)C(=O)[C@H]3[C@@H](C(=O)c3ccc(Cl)cc3)N2C=C1)c1ccccc1,18.9%,-30.0%,11.4%[10 µM],0.8%,-28.8%,?
OC1OC[C@H](O)[C@@H](O)[C@H]1O (some centres not stated),.,.,.,20.7%,.,.
O=C(CSc1nnc(-c2ccccc2O)o1)N1CCc2ccccc2C1,0.6%[9.22 µM],-26.7%,-3.4%[10 µM],3.1%,229.8%,22.4µM*
Cn1c(C(=O)O)c(CC(=O)N2CCC(Cc3ccccc3)CC2)c2ccccc21,5.6%,-21.1%,.,-1.3%,31.6µM*,-3.7%
COc1ccc(/C=C(\C#N)C(=O)NCC(c2ccc(F)cc2)N2CCOCC2)cc1 (configuration not stated),16.6%[9.22 µM],.,5.8%[10 µM],2.8%,-9.1%,.
O=C(NCCN1CCCCCC1)C1CCC(CNS(=O)(=O)c2cccc3cccnc23)CC1 (configuration not stated),0.1%,-14.8%,-6.8%,6.8%,-22.2%,12.6µM*
O=S(=O)(Nc1nc2ccccc2nc1N1CCc2ccccc2C1)c1ccc(Br)cc1,7.08µM*,-23.1%,-38.4%[10 µM],-9.8%,?,?
O=C(NC(=S)Nc1cccc(CO)c1)c1ccc(-c2ccccc2)cc1,-9.7%,-10.7%,5.2%[0.074 µM],-17.3%,-2.2%,12.6µM*
